# According to PubChem BioAssay (Tox21):
# Several values for one entry are separate records, joined by “and”; a condition that tells them apart may be missing. Equal entries are not always repeated. Records with an inconclusive call do not appear. Entries that show only a call come without a potency. A structure can be active in one record and inactive in another. Activity calls are given as the source filed them. Unless noted, calls follow the shape of the dose curve; as a rule, active = well fitted curve in the direction sought with a large enough effect in the repeat runs; inconclusive = weak or mixed curves; inactive = no such curve, though single readings can be large; an effect the other way counts as inactive or inconclusive.
# Key:
# [1] = biological target: Estrogen receptor beta (Homo sapiens) (UniProt Q92731); assay: qHTS assay to identify small molecule agonists of the estrogen receptor beta (ER-beta) signaling pathway (AID 1259377; active = well fitted activation curve with a large enough effect in the signal ratio in the repeat runs, not every such curve was filed as active; the % refers to the signal ratio)
# Sequence of Estrogen receptor beta (Homo sapiens) (Q92731 whole entry, looked up, the tested form may be a part): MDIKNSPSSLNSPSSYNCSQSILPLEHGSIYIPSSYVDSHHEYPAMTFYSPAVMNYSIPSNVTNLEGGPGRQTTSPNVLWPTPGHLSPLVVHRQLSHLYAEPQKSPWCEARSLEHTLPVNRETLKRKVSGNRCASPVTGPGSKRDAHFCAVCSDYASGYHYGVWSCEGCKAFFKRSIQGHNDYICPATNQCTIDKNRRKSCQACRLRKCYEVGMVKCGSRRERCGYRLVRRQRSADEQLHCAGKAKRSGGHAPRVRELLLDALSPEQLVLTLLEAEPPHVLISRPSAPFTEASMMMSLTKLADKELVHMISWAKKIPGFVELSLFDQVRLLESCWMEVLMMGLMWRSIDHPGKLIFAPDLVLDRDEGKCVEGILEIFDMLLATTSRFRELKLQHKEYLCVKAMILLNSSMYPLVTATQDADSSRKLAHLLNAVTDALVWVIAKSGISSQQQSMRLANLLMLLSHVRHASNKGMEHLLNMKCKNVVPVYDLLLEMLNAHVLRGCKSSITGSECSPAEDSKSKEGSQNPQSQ
# How it was run: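 Agonist mode cell assay in GripTite HEK293T cells expressing an ER-beta fusion that drives beta-lactamase from an Upstream Activator Sequence; 16 hr compound exposure at 37C, then 2 h LiveBLAzer B/G FRET substrate at room temperature, fluorescence read-out.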
# [2] = biological target: Estrogen receptor beta (Homo sapiens) (UniProt Q92731); assay: qHTS assay to identify small molecule antagonists of the estrogen receptor beta (ER-beta) signaling pathway (AID 1259378; active = well fitted inhibition curve with a large enough effect in the signal ratio in the repeat runs, not every such curve was filed as active; the % refers to the signal ratio; also: potency is read from the fitted curve at half-maximal effect)
# How it was run: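 ER-beta-UAS-bla HEK293T (GripTite) cells in 2% charcoal-stripped FBS medium were preincubated 6 hr at 37C, dosed with compound, then stimulated with 1 nM E2 (final) for 16 hr; beta-lactamase reporter read by B/G FRET fluorescence after 2 hr substrate loading.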
# [3] = qHTS assay to identify small molecule agonists of the androgen receptor (AR) signaling pathway in the presence of an antagonist - cell viability counter screen (AID 1259379); also: nearly all actives have a fitted effect of over 25% in size; also: potency is read from the fitted curve at half-maximal effect
# How it was run: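 In MDA-kb2 cells (human breast carcinoma, MMTV-luciferase), compounds at 15 concentrations plus 3.0uM nilutamide; 16 hr, 37C, 0% CO2; CellTiter-Fluor fluorescence read for viability.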
# [4] = qHTS assay to identify small molecule agonists of the estrogen receptor beta (ER-beta) signaling pathway - cell viability counter screen (AID 1259380); also: nearly all actives have a fitted effect of over 30% in size; also: potency is read from the fitted curve at half-maximal effect
# How it was run: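 Viability of ER-beta-UAS-bla HEK293T cells was determined by CellTiter-Glo luminescence following 16 hr treatment with test compounds at 37C.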
# [5] = qHTS assay to identify small molecule antagonists of the estrogen receptor beta (ER-beta) signaling pathway - cell viability counter screen (AID 1259382); also: nearly all actives have a fitted effect of over 55% in size; also: potency is read from the fitted curve at half-maximal effect
# How it was run: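 Tox21 10K library tested in qHTS format on ER-beta-bla HEK293T cells stimulated with 1nM E2; 16 hr treatment at 37C. Same-well CellTiter-Glo luminescence served as the cell viability measure.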
# [6] = biological target: Estrogen receptor (Homo sapiens) (UniProt P03372); assay: qHTS assay to identify small molecule agonists of the estrogen receptor alpha (ER-alpha) signaling pathway in the presence of an antagonist (AID 1259383; calls by dose curve; also: top concentration of the series differs between compounds; nearly all actives have a fitted effect of over 15% in size)
# Sequence of Estrogen receptor (Homo sapiens) (P03372 whole entry, looked up): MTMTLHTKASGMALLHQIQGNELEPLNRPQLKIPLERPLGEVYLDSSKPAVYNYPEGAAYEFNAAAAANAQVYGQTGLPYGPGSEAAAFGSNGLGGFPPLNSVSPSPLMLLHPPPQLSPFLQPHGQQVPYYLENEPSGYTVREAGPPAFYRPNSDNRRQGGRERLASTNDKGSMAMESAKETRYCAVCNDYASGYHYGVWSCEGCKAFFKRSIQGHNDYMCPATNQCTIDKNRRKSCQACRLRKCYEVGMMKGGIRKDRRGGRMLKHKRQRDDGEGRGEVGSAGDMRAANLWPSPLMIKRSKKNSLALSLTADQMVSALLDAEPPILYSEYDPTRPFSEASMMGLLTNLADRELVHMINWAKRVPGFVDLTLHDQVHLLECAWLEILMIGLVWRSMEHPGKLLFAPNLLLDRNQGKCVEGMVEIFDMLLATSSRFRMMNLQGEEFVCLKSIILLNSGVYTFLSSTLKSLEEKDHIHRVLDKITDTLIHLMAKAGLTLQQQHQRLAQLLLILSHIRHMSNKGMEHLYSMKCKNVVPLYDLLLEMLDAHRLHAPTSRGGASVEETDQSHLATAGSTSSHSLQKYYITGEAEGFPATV
# How it was run: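 In VM7Luc4E2 cells, 4,000 per well, compounds at 15 concentrations were co-incubated 22hr at 37C with 10.0nM final ICI-182,780. Luminescence from the stably transfected 4×ERE-luciferase reporter was recorded 30min after ONE-Glo addition.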
# [7] = qHTS assay to identify small molecule agonists or antagonists of the thyroid stimulating hormone receptor (TSHR) signaling pathway - wild type cell line counter screen (AID 1259384; calls by dose curve)
# How it was run: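 Wild-type HEK293 cells were plated 18 h at 37 C/5% CO2, pin-dosed with compound plus Ro20-1724 medium, held 30 min at room temperature, then given cAMP-d2 and anti-cAMP-cryptate; fluorescence was read after 1 h. Fifteen concentrations, triplicate.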
# [8] = qHTS assay to identify small molecule agonists of the estrogen receptor alpha (ER-alpha) signaling pathway in the presence of an antagonist - cell viability counter screen (AID 1259386);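 also: cells exposed to compounds for 22 h at 37 °C before the viability read; nearly all actives have a fitted effect of over 30% in size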; also: potency is read from the fitted curve at half-maximal effect
# How it was run: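 Fluorescent CellTiter-Fluor viability signal from VM7Luc4E2 cells, with the reagent added during the final hour of a 22hr compound exposure at 37C in the presence of 10.0nM ICI-182,780.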
# [9] = biological target: Progesterone receptor (Homo sapiens) (UniProt P06401); assay: qHTS assay to identify small molecule agonists of the progesterone receptor (PR) signaling pathway (AID 1346784; calls by dose curve; also: nearly all actives have a fitted effect of over 30% in size)
# Sequence of Progesterone receptor (Homo sapiens) (P06401 whole entry, looked up): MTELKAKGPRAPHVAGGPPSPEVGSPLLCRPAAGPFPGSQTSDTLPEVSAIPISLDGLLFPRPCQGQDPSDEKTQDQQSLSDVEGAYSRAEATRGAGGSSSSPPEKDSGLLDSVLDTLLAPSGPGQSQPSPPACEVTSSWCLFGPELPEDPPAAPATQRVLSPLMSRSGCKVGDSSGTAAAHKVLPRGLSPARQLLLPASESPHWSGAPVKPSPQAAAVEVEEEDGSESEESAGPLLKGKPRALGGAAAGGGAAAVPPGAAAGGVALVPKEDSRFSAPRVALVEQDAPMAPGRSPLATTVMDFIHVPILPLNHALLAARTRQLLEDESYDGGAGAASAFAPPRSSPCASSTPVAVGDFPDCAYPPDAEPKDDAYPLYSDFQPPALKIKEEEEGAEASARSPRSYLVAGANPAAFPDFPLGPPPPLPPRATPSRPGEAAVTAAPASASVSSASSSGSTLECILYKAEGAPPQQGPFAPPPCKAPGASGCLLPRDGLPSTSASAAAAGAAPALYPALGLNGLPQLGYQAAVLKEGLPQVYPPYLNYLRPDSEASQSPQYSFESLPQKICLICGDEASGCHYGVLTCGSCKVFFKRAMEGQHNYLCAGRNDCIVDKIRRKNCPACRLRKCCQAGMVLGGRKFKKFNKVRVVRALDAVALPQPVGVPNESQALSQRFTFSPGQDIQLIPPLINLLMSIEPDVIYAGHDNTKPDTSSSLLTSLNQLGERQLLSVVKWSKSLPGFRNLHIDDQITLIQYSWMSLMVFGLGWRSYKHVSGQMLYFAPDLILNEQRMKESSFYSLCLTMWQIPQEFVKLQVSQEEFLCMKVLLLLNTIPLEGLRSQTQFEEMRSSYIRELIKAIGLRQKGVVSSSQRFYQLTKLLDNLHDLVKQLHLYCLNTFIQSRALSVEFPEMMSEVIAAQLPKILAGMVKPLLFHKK
# How it was run: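 Cells (PR-UAS-bla HEK 293T, GripTite) were plated in assay medium containing 2% charcoal-stripped FBS and incubated 6 hr. Test compounds in DMSO were added for 16 hr at 37C. FRET substrate was then loaded for 2 hr at room temperature before fluorescence reading.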
# [10] = biological target: Thyrotropin receptor (Homo sapiens) (UniProt P16473); assay: qHTS assay to identify small molecule antagonists of the thyroid stimulating hormone receptor (TSHR) signaling pathway (AID 1259385; calls by dose curve; also: nearly all actives have a fitted effect of over 20% in size)
# Sequence of Thyrotropin receptor (Homo sapiens) (P16473 whole entry, looked up): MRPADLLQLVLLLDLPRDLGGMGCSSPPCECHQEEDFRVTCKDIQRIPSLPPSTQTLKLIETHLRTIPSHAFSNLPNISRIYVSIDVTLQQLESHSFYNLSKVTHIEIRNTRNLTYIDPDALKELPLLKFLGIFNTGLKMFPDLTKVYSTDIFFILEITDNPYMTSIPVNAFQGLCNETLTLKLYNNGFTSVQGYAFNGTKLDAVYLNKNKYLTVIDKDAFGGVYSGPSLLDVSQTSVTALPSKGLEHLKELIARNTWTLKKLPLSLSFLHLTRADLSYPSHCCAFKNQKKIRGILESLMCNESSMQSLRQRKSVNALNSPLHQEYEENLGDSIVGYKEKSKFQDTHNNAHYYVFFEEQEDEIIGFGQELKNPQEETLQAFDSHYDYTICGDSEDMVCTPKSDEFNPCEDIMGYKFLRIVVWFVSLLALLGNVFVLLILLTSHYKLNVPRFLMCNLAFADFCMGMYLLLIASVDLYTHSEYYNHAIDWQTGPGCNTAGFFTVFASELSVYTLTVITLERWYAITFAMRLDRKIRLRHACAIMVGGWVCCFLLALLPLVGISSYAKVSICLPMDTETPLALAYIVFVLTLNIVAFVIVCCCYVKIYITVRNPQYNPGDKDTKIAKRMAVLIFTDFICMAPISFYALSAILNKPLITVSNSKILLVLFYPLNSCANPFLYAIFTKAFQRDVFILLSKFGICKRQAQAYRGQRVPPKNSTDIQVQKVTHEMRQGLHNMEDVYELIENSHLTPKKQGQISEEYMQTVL
# How it was run: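 TSHR-HEK293 cells were plated and held 18 h at 37C/5% CO2, then given compound plus Ro20-1724 and stimulated with TSH at 1.5 ng/mL final. After 30 min at room temperature, cAMP was detected with cAMP-d2/anti-cAMP-cryptate (1 h) by fluorescence.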
Compound,outcome [1],Potency [2],Potency [3],Potency [4],Potency [5],Potency [6],Potency [7],Potency [8],Potency [9],Potency [10]
C1COC(NC(C2CC2)C2CC2)=N1,inactive,inactive,inactive,inactive,inactive,inactive,inactive,inactive,inactive,–
COC(=O)c1cccc(C(=O)OC)c1,inactive,inactive,inactive,inactive,inactive,inactive,–,inactive,inactive,–
OCCN1CCNCC1,inactive,inactive,inactive,inactive,inactive,inactive,–,–,inactive,inactive
NC(=Nc1ccccc1)Nc1ccccc1,inactive,inactive,inactive,inactive,inactive,inactive,inactive,inactive,inactive,inactive
CN1C(=O)c2ccc([N+](=O)[O-])cc2C1=O,inactive,inactive,inactive,inactive,inactive,inactive,inactive,inactive,–,inactive
CC(C)(C)NCC(O)COc1ccccc1OCC1CCCO1 (stereo unspecified),inactive,inactive,inactive,inactive,inactive,inactive,inactive,inactive,inactive,inactive
Nc1ccc(O)cc1,inactive,inactive,56.6 µM (active) and inactive,inactive,63.5 µM (active) and inactive,inactive,inactive,31.8 µM (active) and inactive,inactive,inactive
C=CC(=O)OCCCCCCCC,inactive,inactive,inactive,inactive,inactive,inactive,–,inactive,inactive,inactive
CCCCCC(=O)O[C@]1(C(C)=O)CC[C@H]2[C@@H]3CCC4=CC(=O)CC[C@]4(C)[C@H]3CC[C@@]21C,inactive,6.68 µM (active),60.7 µM (active) and 29.8 µM (active),inactive,inactive,inactive,inactive,inactive,–,–
CC(=O)N[C@@H](CS)C(=O)O,inactive,inactive,inactive,inactive,inactive,inactive,inactive,–,inactive,inactive
O=C(O)Cn1cnnn1,inactive,inactive,inactive,inactive,inactive,inactive,–,inactive,inactive,inactive
O=C(O[C@@H]1Cc2c(O)cc(O)cc2O[C@@H]1c1cc(O)c(O)c(O)c1)c1cc(O)c(O)c(O)c1,inactive,inactive,54.6 µM (active),inactive,inactive,inactive,–,54.6 µM (active) and 46.8 µM (active),inactive,–
CCOc1ccccc1C(N)=O,inactive,inactive,inactive,inactive,inactive,inactive,inactive,inactive,inactive,inactive
CC(C)CCOCc1ccccc1,inactive,inactive,inactive,inactive,inactive,inactive,inactive,inactive,inactive,inactive
COc1nc(C)nc(Cl)c1NC1=NCCN1,inactive,inactive,inactive,inactive,inactive,inactive,–,–,inactive,inactive
COC(=O)/C=C/c1ccccc1,inactive,inactive,inactive,inactive,inactive,inactive,inactive,inactive,inactive,–
Oc1ccc(Cl)cc1Cc1cc(Cl)ccc1O,inactive,17.5 µM (active) and 19.3 µM (active) and 23.7 µM (active),39.3 µM (active) and 27.3 µM (active) and 29.8 µM (active),49.4 µM (active) and 48.6 µM (active) and 18.8 µM (active),27.8 µM (active) and 27.3 µM (active),inactive,inactive,43.3 µM (active),inactive,–
CCN(CC)C(=O)Nc1ccc(OCC(O)CNC(C)(C)C)c(C(C)=O)c1 (stereo unspecified),inactive,inactive,inactive,inactive,–,inactive,–,inactive,inactive,inactive
N[C@@H]1CONC1=O,inactive,inactive,inactive,inactive,inactive,–,inactive,inactive,inactive,–
Oc1c(Cl)cc(Cl)c(Cl)c1Cc1c(O)c(Cl)cc(Cl)c1Cl,inactive,–,8.61 µM (active) and 9.69 µM (active) and 9.44 µM (active),60.9 µM (active) and 30.6 µM (active),48.4 µM (active) and 34.4 µM (active) and inactive,–,–,–,–,–
Cc1ccnc2c1NC(=O)c1cccnc1N2C1CC1,inactive,inactive,inactive,inactive,inactive,–,inactive,–,inactive,inactive
